Reference: PubChem BioAssay AID614 (Sanford-Burnham Center for Chemical Genomics, 2007)
Out of some 21,000 compounds screened, fewer than 10 were called active.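 The calls were made as follows: active = inhibition above 50% at the 20 µM single-dose screen; inactive = the rest.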 A selection follows.

Target: Alkaline phosphatase, tissue-nonspecific isozyme (Homo sapiens) (UniProt P05186)
Assay: blockers of alkaline phosphatase TNAP activity – biochemical, colorimetric, phosphate release readout, primary screen (AID 614)
Conditions: purified TNAP, pNPP, malachite green phosphate absorbance; at 20 µM; stronger effect = higher value

Sequence of Alkaline phosphatase, tissue-nonspecific isozyme (Homo sapiens) (P05186 whole entry, looked up): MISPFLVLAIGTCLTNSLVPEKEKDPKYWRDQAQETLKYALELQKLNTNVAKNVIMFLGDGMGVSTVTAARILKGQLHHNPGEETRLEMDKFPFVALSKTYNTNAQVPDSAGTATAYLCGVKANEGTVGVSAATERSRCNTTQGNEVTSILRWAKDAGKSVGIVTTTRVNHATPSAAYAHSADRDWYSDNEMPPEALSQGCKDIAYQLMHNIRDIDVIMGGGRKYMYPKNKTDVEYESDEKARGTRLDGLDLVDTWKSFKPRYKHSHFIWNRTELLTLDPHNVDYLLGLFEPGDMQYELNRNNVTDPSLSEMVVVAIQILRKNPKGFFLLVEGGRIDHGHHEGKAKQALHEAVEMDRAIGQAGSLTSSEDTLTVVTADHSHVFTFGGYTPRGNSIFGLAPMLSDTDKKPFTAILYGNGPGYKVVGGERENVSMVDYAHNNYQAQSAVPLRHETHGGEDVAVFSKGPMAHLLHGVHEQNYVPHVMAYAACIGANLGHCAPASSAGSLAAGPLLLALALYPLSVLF

inhibition, inactive:
CCOC(=O)CC1=CC(=O)Nc2ccccc2N1 2.4%
Cc1cc(C)cc(OCc2nnc(SCC(=O)OC3CCCCC3)o2)c1 -4.5%
COC(=O)c1nc(NC(=O)c2ccc(Cl)cc2)n[nH]1 1.5%
CCC1SC2=NCCN2C1(O)c1ccc(Cl)cc1 (configuration not stated) 3.8%
CCSc1nc(=S)n(CC)c(C)c1C(C)=O 5.7%
Cc1ccc2nc(NC3=NCN(CCc4ccccc4)CN3)nc(C)c2c1 10.4%
O=C(CN(c1ccc2c(c1)OCCO2)S(=O)(=O)c1ccccc1)Nc1ccc2c(c1)OCO2 5.3%
O=S(=O)(NCC1CCCO1)c1ccc2ccccc2c1 (configuration not stated) 8.8%
CCn1c(SCC(=O)Nc2nc3ccc(OC)cc3s2)nnc1-c1ccoc1C 1.9%
CSCC[C@H](NC(=O)NCc1cccs1)C(=O)O -0.1%
COC(=O)c1ccc(CSc2nncn2C)cc1 11%
COc1cccc(N(CC(=O)Nc2cccc(F)c2)S(C)(=O)=O)c1 0.7%
CCOP1(=O)C=C(C(C)(C)C)OC1c1ccc(F)cc1 (configuration not stated) -0.2%
CCN1CCN(C(=O)c2ccccc2N(C)S(=O)(=O)c2ccc(C)cc2)CC1 11.4%
Nn1c(SCC(=O)NC(=O)NC2CCCC2)nnc1-c1ccccc1F 15.5%
CCCn1c(SCC(=O)c2ccc3c(c2)OCCO3)nnc1C(C)C 11.4%
O=C(Nc1cccc2c1CCCC2)C1CCN(C(=O)NC2CCCCC2)CC1 15.2%
COc1ccc2c(c1)C(C)=CC(C)(C)N2C(=O)CNCc1ccc2c(c1)OCO2 6.2%
COc1ccc(NS(=O)(=O)c2ccc(NC(=O)C(C)(C(F)(F)F)C(F)(F)F)cc2)nn1 3.4%
Cc1ccc(C(=O)CS(C)(=O)=O)cc1 -1.2%
Clc1ccc(CSc2nnc([C@@H]3CCCN3)o2)cc1 13%
COC(=O)C1C(=O)CC(C)(O)C(C(=O)OC)C1c1ccc2c(c1)OCO2 (configuration not stated) 9.9%
CN(C)Cc1c(C#N)c2ccccc2n1C -22.9%
C=CCn1c(CC(=O)Nc2cccc(OC)c2)nnc1SCC(=O)NC1CCCCC1 -6.2%
Cc1cc(Br)ccc1NC(=O)C1CCCO1 (configuration not stated) 0%
Cc1ccc(C(=O)CSc2nc3ccccc3c(=O)n2N)o1 6%
CCCCC(CCC(=O)Nc1ccc(C(=O)OCC)cc1)C(=O)O (configuration not stated) 6%
Fc1cnc(N2CCOCC2)nc1NCc1ccccc1 -0.4%
CCOC(=O)CN(C(=O)CN1CCOCC1)c1ccc(Br)cc1 -1.5%
O=C(O)COc1nsnc1N1CCOCC1 10.4%
O=C1CCC(C(=O)Nc2ccc(OC(F)F)cc2)N1 (configuration not stated) 21.3%
Cc1cccc(Cn2c(N3CCN(c4ccccc4)CC3)nc3c2c(=O)n(C)c(=O)n3C)c1 8.8%
O=C1CC(N2CCN(C(c3ccccc3)c3ccccc3)CC2)C(=O)N1 (configuration not stated) 7.9%
COC(=O)c1ccc(N(CC(=O)NC2CCCC2)C(=O)CNC(=O)c2ccco2)cc1 0%
Cc1ccc(C)c(NC(=O)C2CCCN2C(=O)OC(C)(C)C)c1 (configuration not stated) -3.4%
O=C(NCc1ccc(Cl)cc1)c1cc2c(nc3sccn32)s1 12.4%
CN(C)CCCNc1c2c(c(C#N)c3nc4ccccc4n13)CCC2 0%
Cc1c(C(=O)OCc2cc(=O)n3cc(Br)ccc3n2)oc2ccccc12 -2.2%
Cc1ccc(Oc2ccc(N)cc2)cc1 15%
Cc1cc(N2CCCC2)n2nc(C)c(-c3ccccc3)c2n1 8.2%
CC(C)C1Cc2c(sc3c2c(=O)n(-c2ccccc2)c2nncn32)CO1 (configuration not stated) 10.1%
COC(=O)c1cc(OC)c(OC)cc1NC(=O)C1CCCO1 (configuration not stated) 6%
CC(=O)N1CCN(C(=O)Nc2cccc(C(F)(F)F)c2)CC1 -0.7%
CCCC(=O)Nc1ccc2c(c1)nc1n2CCSC1 3.5%
O=C(CSc1nnc(-c2ccoc2)o1)N1CCOCC1 -1.3%
c1cnc(NC2C3CC4CC(C3)CC2C4)nc1 (configuration not stated) 3.8%
N#CC(C(N)=O)=C1CCC2(CC1)OCCCCO2 13.2%
Cc1ccc(S(=O)(=O)N2CCC(N3CCCCCC3)CC2)cc1 7%
COc1ccc(-c2nnc(SCC(=O)c3ccco3)n2-c2ccccc2)cc1 2.3%
O=C(c1cccc(S(=O)(=O)N2CCOCC2)c1)N1CCOCC1 6.8%
CCc1ccc(N2CC(C(=O)NC3=NCCS3)CC2=O)cc1 (configuration not stated) -4.1%
COC(=O)[C@H](Cc1ccccc1)NC(=O)N1CC(C)OC(C)C1 (some centres not stated) 6.7%
CC(C)OCCCNc1nc2c(c(=O)n(Cc3ccccc3F)c(=O)n2C)n1C 11.4%
N#Cc1c2c(c(-c3ccccc3)[nH]c1=O)CCCC2 9.6%
Cc1ccc(C(C(=O)NC2CCCC2)N(Cc2ccco2)C(=O)CCC(=O)Nc2ccccn2)cc1 (configuration not stated) 7.3%
COc1c(O)cccc1-c1nnn(CCC(=O)OCC(=O)c2ccccc2)n1 2.2%
O=C(O)c1cscn1 4.2%
O=C(CSc1nnc(-c2ccccn2)n1-c1ccccc1)Nc1ccc2c(c1)OCO2 3.6%
COc1ccc(C(=O)Nc2ccc(S(=O)(=O)Nc3onc(C)c3C)cc2)cc1OC 0.4%
CCOC(=O)C1=C(C)NC(=O)N(C(C)=O)C1c1ccc(Cl)cc1 (configuration not stated) 10%
O=C(NCCSc1ccccc1)c1ccco1 13.2%
CCc1nc2ccccc2n(CCOCCOCCn2c(=O)c(CC)nc3ccccc32)c1=O 8.8%
COc1cccc(N(CC(=O)Nc2cccc(N(C)S(C)(=O)=O)c2)S(C)(=O)=O)c1 0%
CS(=O)(=O)N1CCN(C(=O)c2cc3ccccc3oc2=O)CC1 11.1%
COc1ccc(CNC(=O)c2c(C)cc(=O)oc2C)cc1OC 11.6%
COc1ccc(-n2c(SCC(=O)OC(C)C)nnc2-c2ccccn2)cc1 7.8%
CCN(CC)S(=O)(=O)c1cccc(C(=O)Nc2ccccc2)c1 3.8%
Cc1cc(C)nc(SCc2nnc(SCC(=O)OC3CCCCC3)o2)n1 2.9%
CNC(=O)c1nnn(-c2ccccc2)c1C(=O)NC 6.4%
COC(=O)c1ccc(NC(=O)CSc2nnc(CNc3ccc(OC)cc3)n2C)cc1 -7.8%
CCc1nc2oc3ccccc3c(=O)c2c(=O)n1Cc1ccc(OC)cc1 6.6%
CCOC(=O)c1cc2cc(C)ccc2[nH]1 -8.6%
